According to PubChem BioAssay AID1259336 (Sattelle Laboratory, UCL Respiratory, Division of Medicine, …, 2017):
Unmarked numbers belong to inactive results. The source made the active and inactive calls. Cut-off read from the data, not from the text of the source: active = log2 fold change growth below about -1.8; inactive = the rest.

Assay: C. elegans growth inhibition, whole organism, log2 fold change (AID 1259336);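 note: growth scored by imaging after five days at 20 °C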
Conditions: anthelmintic screen, stronger effect = lower value

Question: For `O=C(NCCc1ccn(-c2ccccc2)n1)C1CCCCC1`, which log2 fold change growth is on record?
Answer: 0.0936

Question: With `NC(=O)c1cc(-c2ccsc2)ccc1OCCOc1ccccc1` as the compound, how does the log2 fold change growth read?
Answer: 0.0714

Question: For `CC(C)(C)n1nc(-c2ccccc2)c2c(N)ncnc21`, which log2 fold change growth is on record?
Answer: -0.162

Question: For `O=C(CN1CCOCC1)Nc1ccc2ncnc(Nc3ccc(OCc4cccc(F)c4)c(Cl)c3)c2c1`, which log2 fold change growth is on record?
Answer: -0.76

Question: With `Cc1cc(C)c2cc(C(=O)NC3CCCCCCC3)[nH]c2c1` as the compound, how does the log2 fold change growth read?
Answer: -0.0221

Question: With `Cn1ncc2c(N3CCOCC3)nc(NCCc3c[nH]c4ccccc34)nc21` as the compound, how does the log2 fold change growth read?
Answer: 0.0196

Question: Which log2 fold change growth does the source give for `COc1ccc(C(=N)N)cc1-c1cn(-c2ccc(C(=N)N)cc2)nn1` here?
Answer: -0.0296

Question: With `CC[C@H](C)NC(=O)c1ccc(NC(=O)C2(c3ccccc3)CCCC2)cc1` as the compound, how does the log2 fold change growth read?
Answer: 0.546

Question: For `O=C(C1CCN(c2cc(-n3cccc3)ncn2)CC1)N1CCc2ccccc2C1`, which log2 fold change growth is on record?
Answer: -0.11

Question: With `O=C(NCc1cc(Cl)cc(Cl)c1)c1c(C(F)(F)F)nc2ccccn12` as the compound, how does the log2 fold change growth read?
Answer: -0.11

Question: Which log2 fold change growth does the source give for `O=C(Nc1nc(-c2ccccn2)cs1)C1CC1c1ccccc1F` (stereo not drawn) here?
Answer: -2.09 (active)

Question: Which log2 fold change growth does the source give for `Cc1cc(=O)[nH]c(-n2nc(C)cc2C)n1` here?
Answer: 0.36

Question: With `O=C(Nc1ccc(N2CCNCC2)nc1)c1oc(-c2ccccc2)nc1C(F)(F)F` as the compound, how does the log2 fold change growth read?
Answer: -0.164

Question: Which log2 fold change growth does the source give for `Nc1ncc(Br)cc1-c1nc2ncc(Cl)cc2[nH]1` here?
Answer: 0.329

Question: For `CCn1ncc2c(NC3CCOCC3)c(CNC(=O)c3ccnn3C)c(C)nc21`, which log2 fold change growth is on record?
Answer: -0.407

Question: With `O=C(Nc1ccc(N2CCNCC2)cc1)c1ccn2ncc(-c3cccc(Cl)c3)c2n1` as the compound, how does the log2 fold change growth read?
Answer: -0.0705

Question: With `Cc1nn(C)cc1[C@H](C)Nc1nncc(-c2ccc(C(F)(F)F)cc2)n1` as the compound, how does the log2 fold change growth read?
Answer: 0.429

Question: Which log2 fold change growth does the source give for `CNC(=O)c1cc(S(=O)(=O)N2CCN(c3ccccn3)CC2)cs1` here?
Answer: -0.156

Question: For `N#Cc1ccc(-c2ccc(OCC(N)=O)cc2)cc1`, which log2 fold change growth is on record?
Answer: -0.349

Question: Which log2 fold change growth does the source give for `C[C@H](C(N)=O)N1CCCC[C@@H]1c1ccc(OCc2cccc(F)c2)cc1` here?
Answer: -0.0568

Question: Which log2 fold change growth does the source give for `Cc1ccc2cc([C@@H]3NC(=O)c4ccccc4N3)c(Cl)nc2c1` here?
Answer: -0.0454

Question: With `CCCCCCCCCCCCCCCCOP(=O)([O-])OCC[N+](C)(C)C` as the compound, how does the log2 fold change growth read?
Answer: 0.528

Question: For `Cc1nc2ccccn2c1C(=O)NCc1ccc(Cl)cc1`, which log2 fold change growth is on record?
Answer: 0.244
